# Screening data deposited in PubChem BioAssay by Center for Chemical Genomics, University of Michigan.
# Dicer processing – blocks human Dicer maturation of pre-miR-21. Q9UPY3. cat-ELCCA pre-miR-21 Dicer processing, chemiluminescence; hits give high values. z-score at 25 µM. 47,000 tested, 6% active. AID 1347074; in the data active means z-score above about 3, passing the limit was not always enough;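 further: plate controls were vehicle for no effect and no enzyme for full effect; higher signal means more uncleaved substrate so more Dicer inhibition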
# * marks the source's active call; other numbers are inactive results; ! = not confirmed by another sample. Only a selection was taken, and hits are over-represented in it overall.
SMILES,Dicer processing
CC1=C(C#N)C(c2cnc[nH]2)C2=C(CCCC2=O)N1 (stereo unspecified),-0.69
CC12CN3CC(C)(CN(C1)C3c1cccnc1)C2=O (stereo unspecified),-0.99
c1ccc(CNCCc2c[nH]c3ccccc23)cc1,3.2*
Cc1nc2cc(Cl)ccc2c(=O)n1-c1ccc(F)cc1,-0.39
C=C1CC2(C)C(=CC1=O)CCC1C2CCC2(C)C(O)CCC12 (stereo unspecified),0.42
Clc1ccc(CCNCc2ccncc2)cc1,0.81
Clc1ccc(CN2CCN(Cc3ccccc3Cl)CC2)cc1,1.3
Cc1cc(C(C)(C)c2ccc(O)c(C)c2)ccc1O,1.3
C[C@]12CC[C@H](O)C[C@H]1CC[C@@H]1[C@@H]2C[C@@H](O)[C@]2(C)[C@@H](C3=CC(=O)OC3)CC[C@]12O,4.5*
CC1CN=C(Nc2ccc(F)cc2F)S1 (stereo unspecified),3.5
Cc1ccc(-n2c(=S)[nH]c3ccccc3c2=O)cc1,1.4
CC12CCC3C(CC4OCC35CCC(O)C[C@]45Br)C1CCC2OC(=O)c1ccccc1 (stereo partly specified),-1.1
COCCOC(=O)C1=C(C)OC(N)=C(C#N)C12C(=O)Nc1ccccc12 (stereo unspecified),3.8*
Cc1nc2ccccc2c(=O)n1-c1ccc(Br)cc1,-0.44
CC(N)[C@H](O)c1ccc(O)c(O)c1 (stereo partly specified),4.1*
CCOC(=O)C1=C(C)OC(N)=C(C#N)C12C(=O)Nc1ccccc12 (stereo unspecified),2.2
O=[N+]([O-])/C=C/c1ccc(Cl)c(Cl)c1,0.83
CC1CN=C(Nc2ccc(Cl)cc2)S1 (stereo unspecified),-0.11
COc1ccc(O)c(C(C)(C)C)c1,3.8*
COc1ccc(/C=C/[N+](=O)[O-])c(OC)c1,-0.45
CC(=O)CC(c1cccc([N+](=O)[O-])c1)c1c(OC(C)=O)c2ccccc2oc1=O (stereo unspecified),0.15
Clc1cc(Br)ccc1NC1=NCCS1,0.58
O=c1c2ccccc2nc(/C=C/c2ccccc2F)n1-c1ccccc1,6*
NC(=NCCc1ccc(Cl)cc1)N[N+](=O)[O-],2.1
O=c1c2ccccc2nc(/C=C/c2ccc3c(c2)OCO3)n1-c1ccccc1O,2.7
SMILES,Dicer processing
COc1ccc(OC(=O)N(C)C)c(CN(C)C)c1,1.1
Cc1ccc(CN2CCN(C(C)C)CC2)cc1,2.9
O=c1oc2ccccc2c2c1C(c1ccc([N+](=O)[O-])cc1)c1c(c3ccccc3oc1=O)O2,3.7*
FC(F)(F)c1ccc(N2CCNCC2)nc1,-0.41
CCc1cc2c(cc1-c1csc(CC#N)n1)C(C)(C)CCC2(C)C,-0.71
NCCCNc1ccc([N+](=O)[O-])c2cccnc12,0.82
Clc1cccc(NC2=NCCS2)c1Cl,3.6*
C[C@]12CC[C@H](O)C[C@H]1CC[C@@H]1[C@@H]2CC[C@]2(C)[C@@H](C3=CC(=O)OC3)CC[C@]12O,0.23
O=S(=O)(c1ccc(O)cc1)c1ccc(O)cc1,3.5*
CCCCCC[C@H]1C(=O)O[C@H](C)C(NC(=O)c2cccc(NC=O)c2O)C(=O)O[C@@H](C)[C@@H]1OC(=O)CC(C)C (stereo partly specified),1.9
CCc1ccc(CN2CCN(Cc3cc(Br)ccc3O)CC2)cc1,0.95
Cc1nn2cc(C#N)c(N)nc2c1-c1ccccc1,1.4
O=C(CN1CCOCC1)Nc1ccc(Cl)cc1C(=O)c1ccccc1Cl,-0.96
CCCCCOc1ccc(C2SCC(=O)Nc3c2c(=O)[nH]n3C(C)C)cc1 (stereo unspecified),-0.28
Cc1nc2c(Br)cc(Br)cc2c(=O)n1-c1ccc(F)cc1,0.45
O=c1c2ccccc2nc(/C=C/c2ccc([N+](=O)[O-])o2)n1-c1ccccc1Cl,-0.34
CCOC(=O)C1=NN(c2cccc(Cl)c2)C2c3cccc4cccc(c34)C12 (stereo unspecified),2.3
NCC(=O)c1ccc(Cl)cc1,0.75
ON=C1CC2CCCC(C1)N2Cc1cccs1,-0.04
CSc1ncccc1C1=N/C(=C\c2ccc(Cl)cc2)C(=O)O1,-0.36
O=[N+]([O-])/C=C/c1ccc(C(F)(F)F)cc1Cl,-0.06
Cc1ccccc1NC1=NCC(C)(C)S1,-0.96
CC(=O)OC1CCC2(C)C3C(=O)CC4(C)C(=O)CCC4C3CC[C@@]2(C)C1 (stereo partly specified),0.34
O=c1c2ccccc2nc(/C=C/c2ccccc2)n1-c1cccc(O)c1,3.1*
O=C(O)CCC(=O)OC1N=C(c2ccccc2Cl)c2cc(Br)ccc2NC1=O (stereo unspecified),1.4
SMILES,Dicer processing
Nc1c(Oc2ccccc2)cc(O)c2c1C(=O)c1ccccc1C2=O,0.29
Cc1oc2cc(OC(=O)N(C)C)ccc2c(=O)c1Oc1ccccc1Br,1.2
COc1cccc(CN2CCN(Cc3cc(Br)ccc3O)CC2)c1,3.4*
CC(C)(C)c1ccc(-n2c(=S)[nH]c3ccccc3c2=O)cc1,1.1
CN(CCC#N)c1ccc(C=C2C(=O)NC(=S)NC2=O)cc1,-1.4
O=[N+]([O-])/C=C/c1ccc(Cl)cc1Cl,3.5*
Cc1ccc(CNCCc2ccc3c(c2)OCO3)cc1,-1.6
C=CCC1(CC(C)C)C(=O)NC(=O)NC1=O,0.12
CC12CCC3(C[C@@H]1CCC1C2CCC2(C)C1CC[C@]2(C)O)OCCO3 (stereo partly specified),0.6
CN1C2CCC1CC(=NOC(=O)c1ccco1)C2,-0.45
COCc1cc(=O)oc2cc(OC(=O)N(C)C)ccc12,1.1
C#CCSc1nc(C)c(Cc2c(F)cccc2Cl)c(OC(=O)N(C)C)n1,-0.05
Clc1cc(Cl)cc(NC2=NCCS2)c1,3.7*!
Cc1cc(=O)oc2cc(OC(=O)N(C)C)c(Cl)cc12,3.6*
COc1ccc(C=C2C(=O)C3CCN2CC3)cc1Br,1.1
COc1ccc(OC)c(C(O)C(C)N)c1 (stereo unspecified),0.13
OCC12COC3c4ccccc4C(OC1)N32 (stereo unspecified),5.6*
CC12CCC(=O)C=C1C=CC1C2CCC2(C)C1CC[C@]2(C)O (stereo partly specified),-1.2
Clc1ccc(C2NN=C3C4CCN(CC4)C32)cc1Cl (stereo unspecified),0.36
O=C(C1CCCCN1)N1CCN(Cc2cccnc2)CC1 (stereo unspecified),-0.7
CCCCCCn1c(N)c(C(=O)OCC)c2nc3ccccc3nc21,-2.6
Cc1ccc(-n2c(C)nc3ccccc3c2=O)cc1,-1.1
CN(C)C(=O)Oc1nnc(SCc2ccc(Cl)cc2Cl)n1-c1cccc(Cl)c1,0.42
CC12CC[C@@H](O)CC1=CC[C@@H]1C2CCC2(C)C(=O)CC[C@@H]12 (stereo partly specified),2.4
O=C1CN=C(c2ccc(Cl)cc2)c2oc3ccccc3c2N1,0.52
